PubChem BioAssay AID1159580 (chemical genetic matrix, 2015)
In all, about 5,500 compounds went through this assay and about 2,000 (36%) were called active. Roughly 18% stayed inconclusive and do not appear here. No stated cut-off is given here; in the data, active means normalized growth mostly below about 0.91 (no sharp cut-off); inconclusive means no clear call, values can overlap the other calls; inactive means mostly above about 0.92. Some of the results follow.

Assay: chemical genetic growth profiling, strain panel (AID 1159580);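 further: tested at 20 µM; growth read once vehicle control cultures reached saturation at 30 °C; 1 = growth at the plate median or of vehicle wells; lower values mean less growth of the strain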
Details: S. cerevisiae deletion strains, growth OD

Measured: normalized growth

C=C1C2=CC(=O)O[C@@H](c3ccoc3)[C@]2(C)CCC1[C@@]1(C)C=CC(=O)C(C)(C)[C@@H]1CC(=O)OC (stereo partly drawn)
inactive: locus YAL021C, strain ccr4, hits give low values 1.04 | locus YAL026C, strain drs2, hits give low values 0.996 | locus YAL030W, strain snc1, hits give low values 0.998 | locus YBL061C, strain skt5, hits give low values 0.999 | locus YBR009C, strain hhf1, hits give low values 1.02 | locus YBR021W, strain FUR4, hits give low values 0.989 | locus YBR023C, strain chs3, hits give low values 1.01 | locus YBR171W, strain sec66, hits give low values 0.983 | locus YBR229C, strain ROT2, hits give low values 1 | locus YBR231C, strain swc5, hits give low values 0.982 | locus YBR279W, strain paf1, hits give low values 1 | locus YCL011C, strain gbp2, hits give low values 1.01 | locus YCL016C, strain dcc1, hits give low values 1.04 | locus YCL029C, strain bik1, hits give low values 0.983 | locus YCL061C, strain MRC1, hits give low values 1.01 | locus YCL069W, strain vba3, hits give low values 0.984 | locus YCR088W, strain abp1, hits give low values 0.982 | locus YDL005C, strain med2, hits give low values 0.996 | locus YDL035C, strain GPR1, hits give low values 0.991 | locus YDL040C, strain nat1, hits give low values 0.999 | locus YDL074C, strain BRE1, hits give low values 1.02 | locus YDL101C, strain DUN1, hits give low values 1.01 | locus YDL185W, strain tfp1, hits give low values 0.988 | locus YDL192W, strain arf1, hits give low values 0.999 | locus YDR001C, strain nth1, hits give low values 0.994 | locus YDR069C, strain doa4, hits give low values 0.991 | locus YDR101C, strain arx1, hits give low values 0.958 | locus YDR137W, strain rgp1, hits give low values 0.999 | locus YDR150W, strain NUM1, hits give low values 1.01 | locus YDR159W, strain sac3, hits give low values 0.953 | locus YDR162C, strain NBP2, hits give low values 1 | locus YDR195W, strain ref2 0.95 | locus YDR297W, strain sur2, hits give low values 0.988 | locus YDR318W, strain mcm21, hits give low values 1.01 | locus YDR334W, strain swr1, hits give low values 0.982 | locus YDR335W, strain msn5, hits give low values 0.997 | locus YDR388W, hits give low values 1 | locus YDR392W, strain spt3, hits give low values 1.03 | locus YDR502C, strain sam2, hits give low values 0.988 | locus YEL003W, strain gim4, hits give low values 0.994 | locus YEL037C, strain rad23, hits give low values 1 | locus YEL061C, strain CIN8 (second series), hits give low values 0.978 | locus YER015W, strain faa2, hits give low values 1.01 | locus YER016W, strain bim1, hits give low values 0.985 | locus YER110C, hits give low values 0.997 | locus YER111C, strain swi4, hits give low values 0.986 | locus YER155C, strain BEM2 (second series), hits give low values 1.02 | locus YER155C, strain BEM2, hits give low values 0.982 | locus YER167W, strain BCK2, hits give low values 1 | locus YFR010W, strain ubp6, hits give low values 0.972 | locus YGL078C, strain dbp3, hits give low values 0.999 | locus YGL086W, strain mad1, hits give low values 0.999 | locus YGL167C, strain pmr1, hits give low values 1.01 | locus YGL173C, strain kem1, hits give low values 0.99 | locus YGL227W, strain vid30, hits give low values 0.992 | locus YGL240W, strain doc1, hits give low values 0.994 | locus YGL248W, strain PDE1, hits give low values 1.01 | locus YGL253W, strain hxk2, hits give low values 0.937 | locus YGR078C, strain PAC10, hits give low values 1.01 | locus YGR135W, strain pre9, hits give low values 1.01 | locus YGR252W, strain gcn5, hits give low values 0.976 | locus YHR013C, strain ard1, hits give low values 1.01 | locus YHR027C, strain rpn1, hits give low values 0.976 | locus YHR079C, strain IRE1 (second series), hits give low values 0.985 | locus YHR094C, strain hxt1, hits give low values 0.996 | locus YHR129C, strain ARP1, hits give low values 1.01 | locus YHR142W, strain chs7, hits give low values 1.01 | locus YHR200W, strain rpn10, hits give low values 1 | locus YIL066C, strain RNR3, hits give low values 1.01 | locus YIL073C, strain SPO22, hits give low values 1.02 | locus YIL125W, strain kgd1, hits give low values 0.995 | locus YIR030C, strain dcg1, hits give low values 1 | locus YJL092W, strain hpr5, hits give low values 0.984 | locus YJL095W, strain BCK1 (second series), hits give low values 0.986 | locus YJL095W, strain BCK1, hits give low values 1.02 | locus YJL115W, strain asf1, hits give low values 0.999 | locus YJL129C, strain trk1, hits give low values 0.99 | locus YJL134W, strain LCB3, hits give low values 0.997 | locus YJL154C, strain vps35, hits give low values 0.995 | locus YJL164C, strain tpk1, hits give low values 1.02 | locus YJL166W, strain qcr8, hits give low values 0.996 | locus YJL168C, strain set2, hits give low values 1 | locus YJL187C, strain SWE1 (second series), hits give low values 1.01 | locus YJL187C, strain SWE1, hits give low values 0.99 | locus YJR075W, strain HOC1, hits give low values 0.993 | locus YKL009W, strain mrt4, hits give low values 0.976 | locus YKL068W, hits give low values 0.997 | locus YKL085W, strain MDH1 (second series), hits give low values 0.992 | locus YKL085W, strain MDH1, hits give low values 0.992 | locus YKL160W, strain elf1, hits give low values 1.06 | locus YKR001C, strain vps1, hits give low values 0.998 | locus YKR026C, strain gcn3, hits give low values 0.976 | locus YKR091W, strain srl3, hits give low values 0.994 | locus YLL001W, strain dnm1, hits give low values 0.99 | locus YLL026W, hits give low values 0.989 | locus YLL041C, strain sdh2, hits give low values 0.987 | locus YLR027C, strain aat2, hits give low values 0.978 | locus YLR039C, strain RIC1, hits give low values 1.05 | locus YLR058C, strain SHM2, hits give low values 1.01 | locus YLR102C, strain apc9, hits give low values 1 | locus YLR221C, strain rsa3, hits give low values 0.987 | locus YLR258W, strain gsy2, hits give low values 1.02 | locus YLR262C, strain YPT6 (second series), hits give low values 0.997 | locus YLR262C, strain YPT6, hits give low values 1.08 | locus YLR268W, strain sec22, hits give low values 0.996 | locus YLR320W, strain mms22, hits give low values 1.01 | locus YLR342W, strain FKS1 (second series), hits give low values 1.01 | locus YLR342W, strain FKS1, hits give low values 0.995 | locus YLR357W, strain rsc2, hits give low values 1.03 | locus YLR370C, strain arc18, hits give low values 0.97 | locus YLR371W, strain rom2, hits give low values 0.998 | locus YLR384C, strain iki3, hits give low values 1 | locus YLR418C, strain cdc73, hits give low values 1.01 | locus YML016C, strain PPZ1, hits give low values 0.998 | locus YML032C, strain rad52, hits give low values 0.984 | locus YML120C, strain ndi1, hits give low values 1.02 | locus YML124C, strain tub3, hits give low values 0.997 | locus YMR058W, strain fet3, hits give low values 1 | locus YMR078C, strain ctf18, hits give low values 1 | locus YMR125W, strain sto1, hits give low values 1 | locus YMR129W, hits give low values 0.991 | locus YMR205C, strain PFK2, hits give low values 1.07 | locus YMR223W, strain ubp8, hits give low values 0.989 | locus YMR231W, strain pep5, hits give low values 0.973 | locus YMR307W, strain GAS1, hits give low values 1.03 | locus YNL067W, strain RPL9B, hits give low values 1 | locus YNL071W, strain lat1, hits give low values 0.996 | locus YNL209W, strain ssb2, hits give low values 1.03 | locus YNL233W, strain BNI4, hits give low values 1.01 | locus YNL248C, strain rpa49, hits give low values 0.966 | locus YNL250W, strain rad50, hits give low values 0.997 | locus YNL271C, strain bni1, hits give low values 0.995 | locus YNL298W, strain CLA4, hits give low values 0.988 | locus YNL307C, strain MCK1, hits give low values 1 | locus YNL322C, strain KRE1 (second series), hits give low values 0.995 | locus YNL322C, strain KRE1, hits give low values 0.995 | locus YNR049C, strain mso1, hits give low values 0.99 | locus YNR052C, strain pop2, hits give low values 1.01 | locus YOL012C, strain htz1 1.06 | locus YOL147C, strain pex11, hits give low values 0.996 | locus YOR001W, strain rrp6, hits give low values 0.947 | locus YOR061W, strain CKA2, hits give low values 0.994 | locus YOR069W, strain VPS5, hits give low values 1 | locus YOR070C, strain gyp1, hits give low values 1 | locus YOR080W, strain dia2, hits give low values 0.983 | locus YOR083W, strain WHI5, hits give low values 1.06 | locus YOR106W, strain vam3, hits give low values 1.03 | locus YOR136W, strain idh2, hits give low values 0.993 | locus YOR144C, strain elg1, hits give low values 0.995 | locus YOR184W, strain ser1, hits give low values 0.992 | locus YOR265W, strain rbl2, hits give low values 0.984 | locus YOR270C, strain vph1, hits give low values 0.991 | locus YOR290C, strain snf2, hits give low values 1.06 | locus YOR316C, strain cot1, hits give low values 0.95 | locus YPL051W, strain arl3, hits give low values 0.985 | locus YPL078C, strain atp4, hits give low values 1.05 | locus YPL106C, strain sse1, hits give low values 1.08 | locus YPL240C, strain hsp82, hits give low values 0.992 | locus YPR119W, strain clb2, hits give low values 1 | locus YPR141C, strain kar3, hits give low values 0.999 | locus YPR163C, strain tif3, hits give low values 0.991 | locus YPR167C, strain met16, hits give low values 0.992 | strain wtn01, hits give low values 0.978
